Compound activity from PubChem BioAssay.
VLA-4 inh – inhibition in a human VLA-4 binding assay; inhibition, % (about 7 µM as worked out from the volumes in the protocol); P13612; actives 0.2% (n = 330,000); VLA-4 expressing cells, ligand binding flow cytometry; in the data active = inhibition above about 50%
AI-2 QS modul – modulators of Vibrio harveyi AI-2 quorum sensing system. AID 2094. Vibrio harveyi JMH597 AI-2 luminescence/OD600 ratio, 9 h; hits give low values; strain lacks LuxN and CqsS sensors; 0 = neutral-control median. actives 0.4% (n = 300,000). activity change, % at 7.5 µM; in the data active = activity change below about -75%, passing the limit was not always enough;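 note: luminescence divided by OD600 gain over 9 h not by final OD600 alone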
CHT inh – inhibitors of human choline transporter CHT; CHT-expressing cells, membrane potential dye, choline response; hits give low values; B-score at 10 µM; actives 0.86% (n = 310,000); AID 488975;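 active = B-score over 3 SD under the library average, and starting fluorescence ratio not unusually high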;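 note: choline stimulus applied at its EC90 after an EC20 pre-addition; B-score computed on integrated fluorescence ratio after choline addition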
Target sequence (Q9GZV3 whole entry, looked up): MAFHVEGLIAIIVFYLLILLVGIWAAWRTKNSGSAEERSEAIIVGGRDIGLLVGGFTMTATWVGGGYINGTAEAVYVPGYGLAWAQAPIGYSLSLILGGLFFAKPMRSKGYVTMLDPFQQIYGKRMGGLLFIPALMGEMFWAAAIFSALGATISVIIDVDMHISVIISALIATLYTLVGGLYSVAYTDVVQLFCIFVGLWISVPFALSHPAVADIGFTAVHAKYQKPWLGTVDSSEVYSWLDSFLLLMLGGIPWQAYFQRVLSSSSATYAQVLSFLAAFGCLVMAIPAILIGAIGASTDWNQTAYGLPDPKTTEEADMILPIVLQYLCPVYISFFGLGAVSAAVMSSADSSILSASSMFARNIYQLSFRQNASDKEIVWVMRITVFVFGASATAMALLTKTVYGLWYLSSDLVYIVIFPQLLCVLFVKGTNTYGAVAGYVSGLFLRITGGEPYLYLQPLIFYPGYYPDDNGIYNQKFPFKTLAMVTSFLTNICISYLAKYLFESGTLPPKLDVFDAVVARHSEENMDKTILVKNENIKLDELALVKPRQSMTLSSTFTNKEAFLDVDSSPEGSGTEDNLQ
Platelet DG rel – modulates dense granule release in human platelets; human platelet-rich plasma, SFLLRN dense granule ATP release, luminescence; inhibition, %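 (compounds screened at 7.5 µM in platelet-rich plasma)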; actives 0.22% (n = 300,000); AID 1663;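 active = mean replicate score, as percent of positive control, at or above 50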
CHT allo act – allosterically activates the human high affinity choline transporter. CHT-expressing cells, membrane potential dye, choline EC20; hits give high values; LV-AA mutant CHT in HEK293 cells. B-score at 10 µM. AID 488977. actives 0.49% (n = 310,000). Q9GZV3;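 active = initial fluorescence not abnormally high and integrated response B-score, plate-corrected, over 3 SD above library mean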
HIF activator – HIF pathway transcriptional activation. U2OS HRE-luciferase reporter, luminescence; normalized: DMSO 0%, desferrioxamine 100%. activation, % at 7.5 µM (by protocol). actives 0.32% (n = 300,000). AID 1910;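 active = mean activation of at least 10% of the iron chelator positive control signal, with at least half of replicates also reaching 10%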
The depositor's hits bear a star; i = inactive; · = no result shown. A selection: hits, their analogues and other compounds. The true share with any hit is near 2.2%.

SMILES	VLA-4 inh	AI-2 QS modul	CHT inh	Platelet DG rel	CHT allo act	HIF activator
O=C(C[n+]1ccccc1)N/N=C/c1cc(Br)cc(Br)c1O	12	-149*	i	-3	i	-9
Cc1ccccc1-c1noc(-c2ccc(O)cc2)n1	23	-14	i	100*	i	·
COc1ccccc1C(=O)NCCC(=O)NCc1cccs1	-29	37	i	-4	i	-1
COc1ccccc1-c1nc(C#N)c(N2CCN(C(=O)c3ccco3)CC2)o1	3	8	i	-5	i	0
COc1ccc(/C=N/NC(=O)c2nc(-c3ccccc3)n(-c3ccccc3)n2)c(O)c1	14	15	i	-1	i	19*
Oc1cccc(/C=N/c2c(-c3ccco3)nc3ccccn23)c1	6	40	i	12	i	18*
COc1cc(/C=C2/C(=N)N3C(=NC2=O)SN=C3S(C)(=O)=O)ccc1OS(=O)(=O)c1ccc(C)cc1	-2	16	i	1	i	0
CSc1ncccc1C(=O)Nc1ccc2c(c1)OCCO2	8	·	·	·	·	·
CSc1ccc(/C=N/NC(=O)c2cccc(O)c2)cc1	-8	-54	i	72*	i	3
COc1ccc(NC(=O)CN2C(=O)NC(C)(C3CC3)C2=O)c(OC)c1 (centres undefined)	11	·	·	·	·	·
Cc1ccc(NS(=O)(=O)c2cc(C(=O)N(C)C3CCN(C)CC3)ccc2Cl)cc1Cl	5	·	·	·	·	·
O=C(Nc1ncccc1O)c1ccc2c(c1)OCCO2	42	9	i	5	i	12*
O=C1c2ccccc2NC(c2ccc(Br)s2)N1O (centres undefined)	2	71	i	8	i	1
COc1ccc(-c2csc(N(CCCN(C)C)C(=O)c3ccc(C)cc3)n2)cc1	7	7	i	9	i	0
O=C(CNc1ccc2ccccc2c1)N/N=C/c1ccc([N+](=O)[O-])o1	-1	-92*	i	9	i	0
Cc1ccc(C(=O)c2coc3cc([N+](=O)[O-])c(O)c([N+](=O)[O-])c23)cc1	1	-90*	i	-1	i	0
CC(C)CCC(CCNCc1ccccn1)c1ccc2c(c1)OCO2 (centres undefined)	6	28	i	22	i	2
CC(=O)Oc1ccc(N2C(=O)C3C4C=CC(CO)(O4)C3C2=O)cc1 (centres undefined)	-7	13	i	0	i	0
Oc1[nH]c2ccccc2c1N=NC(=S)N1CCOCC1	12	-3	i	-1	i	11*
Cc1cc(NS(=O)(=O)c2ccc(NC(=O)c3ccc(Cl)cc3[N+](=O)[O-])cc2)no1	16	22	i	-5	i	0
CCCCC(=O)NC(c1ccc([N+](=O)[O-])cc1)c1c(O)ccc2ccccc12 (centres undefined)	-14	53	i	-1	i	0
COc1cc(OC)cc(C(=O)NNC(=O)C(=O)Nc2cc(OC)c(Cl)cc2OC)c1	-8	36	i	11	i	0
Nc1ccc(-c2nc3cc([N+](=O)[O-])ccc3o2)cc1	-3	15	i	-3	i	2
CCOC(=O)c1cc2sccc2n1CC(=O)Nc1ccc(OC)cc1	19	18	i	-3	i	36*
COc1ccc(Cl)cc1C(=O)NNC(=O)COC(=O)CC(NC(C)=O)c1ccccc1 (centres undefined)	21	10	i	1	i	-2
SMILES	VLA-4 inh	AI-2 QS modul	CHT inh	Platelet DG rel	CHT allo act	HIF activator
O=C(NC1CCSC1=O)C1CC(=O)N(c2ccc(F)cc2)C1 (centres undefined)	-1	0	i	1	i	0
COc1ccc(NC(=O)C2CCCN(CCCc3ccccc3)C2)cc1OCC(C)C (centres undefined)	11	28	i	10	i	-2
CC(C)COc1ccc(C(=O)Nc2ccc(NC(=O)c3ccco3)c(Cl)c2)cc1	-8	193	i	50*	i	0
O=C(Nc1ccccc1)Nc1cccc(C(F)(F)F)c1	3	12	i	7	i	2
Cc1ccc(C)c(CSc2nnc(-c3cccnc3)o2)c1	0	-80*	i	1	i	0
CN1Cc2cc(C(=O)c3cc(Cl)cc(CSc4ncccn4)c3O)cnc2NC1=O	-38	10	i	17	7*	1
Cn1ccsc1=NC(=O)c1ccc([N+](=O)[O-])o1	10	-86*	i	5	i	1
